tim23-1 inh: growth inhibitors of tim23-1 mutant yeast, primary screen, luminescence, uHTS. inhibition, % at 20 µM. actives 1.3% (n = 330,000). S. cerevisiae tim23-1 growth, BacTiter-Glo luminescence, 24 h;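 active means growth inhibition of the mutant yeast at or above 50%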;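 further: temperature-sensitive mutant grown at 25 °C; plate controls were DMSO-treated mutant yeast for no effect and medium wells lacking yeast for full effect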
PfHsp90 yeast 2: growth inhibition of PfHsp90-expressing yeast, primary screen, antimalarial PfHsp90 inhibitor project, S. cerevisiae, BacTiter-Glo luminescence, single point, set 2 | BacTiter-Glo ATP, 48 h; yeast lacking PDR1 and PDR3 efflux regulators | inhibition, % at 9.4 µM | actives 0.32% (n = 310,000) | AID 504621, 2011;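 active means every replicate shows inhibition above about 80%, whatever the replicate mean, limit read from the data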;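 further: 0% = DMSO neutral controls and 100% = 20 µM radicicol positive controls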
tim10-1 inh: growth inhibitors of tim10-1 mutant yeast, primary screen, luminescence, uHTS | S. cerevisiae tim10-1 ts strain growth, BacTiter-Glo, 24 h | inhibition, % at 20 µM | actives 2.2% (n = 330,000) | AID 463190, 2010;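 active means inhibition of at least 40%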;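 further: mutant grown at 25 °C; 0% = DMSO wells with yeast and 100% = wells holding no yeast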
SKKanGAS inh: S. pyogenes SKKanGAS growth inhibitors in kanamycin, primary screen, streptokinase expression inhibitor project, SKKanGAS strain, BacTiter-Glo luminescence | AID 1662, 2009 | actives 1.3% (n = 300,000) | inhibition, % at 7.5 µM | 6 h;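 active means mean replicate score, as percent of positive control median, at least 50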;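 further: strain carries kanamycin resistance gene driven by streptokinase promoter and grows in 40 µg/ml kanamycin; loss of luminescence reflects streptokinase promoter inhibition or plain growth inhibition; 0% = median of DMSO wells and 100% = positive control at its reference dose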
TIM10 inh: growth inhibitors of isogenic TIM10 control yeast, primary screen, counter-screen for tim10-1 yeast inhibitor project, luminescence, uHTS. S. cerevisiae TIM10 strain growth, BacTiter-Glo luminescence, 24 h. inhibition, % at 10 µM. actives 1.4% (n = 330,000). AID 463195, 2010;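 active means inhibition of 40% or more at the single tested concentration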;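 further: wild-type TIM10 isogenic control strain grown at permissive 25 °C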
Numbers without * were called inactive. Hits are enriched below; roughly 4.4% of the tested compounds scored in any of these assays.

How did CC(=O)Nc1ccc(C#Cc2ccc(NC(C)=O)cc2)cc1 do in these assays?
tim23-1 inh: 6; PfHsp90 yeast 2: 6; tim10-1 inh: -9; SKKanGAS inh: 84*; TIM10 inh: 7

Results for Cc1ccc2nc(NC(=O)c3ccccn3)sc2c1 ?
tim23-1 inh: 4; PfHsp90 yeast 2: 19; tim10-1 inh: -9; SKKanGAS inh: 85*; TIM10 inh: 7

How did CC(C)(C)c1cc(NCc2ccccn2)n2ncc(-c3ccc(Cl)cc3)c2n1 do in these assays?
tim23-1 inh: 4; PfHsp90 yeast 2: -20; tim10-1 inh: -5; SKKanGAS inh: 85*; TIM10 inh: 3

How did COc1cccc(/C=N/NC(=O)c2ccoc2C)c1O do in these assays?
tim23-1 inh: 42; PfHsp90 yeast 2: 4; tim10-1 inh: -10; SKKanGAS inh: 77*; TIM10 inh: 23

Results for Oc1ccc(Nc2nc(-c3ccc4ccccc4c3)cs2)cc1 ?
tim23-1 inh: 43; PfHsp90 yeast 2: -36; tim10-1 inh: 38; SKKanGAS inh: 53*; TIM10 inh: 39

What do the screens show for `O=C(CCN1C(=O)c2cccc([N+](=O)[O-])c2C1=O)NC1CCCCCC1`?
tim23-1 inh: 14; PfHsp90 yeast 2: 7; tim10-1 inh: -8; TIM10 inh: -3

Results for O=C(Nc1cccc(C(F)(F)F)c1)c1cccnc1N1CCN(c2ccccc2)CC1 ?
tim23-1 inh: 27; PfHsp90 yeast 2: 10; tim10-1 inh: 24; SKKanGAS inh: 51*; TIM10 inh: 5

Results for O=C(NCCc1ccc(F)cc1)c1ccc2c(=O)n3c(nc2c1)CCC3 ?
tim23-1 inh: 0; PfHsp90 yeast 2: -5; tim10-1 inh: 4; SKKanGAS inh: 0; TIM10 inh: 7

What do the screens show for `CCCOc1ccc(C(=O)NC(=S)N2CCN(c3cc4c(cc3F)c(=O)c(C(=O)O)cn4CC)CC2)cc1`?
tim23-1 inh: -17; PfHsp90 yeast 2: 19; tim10-1 inh: 9; SKKanGAS inh: 91*; TIM10 inh: -2

What do the screens show for `Cc1cccn2cc(-c3ccc(S(=O)(=O)N4CCOCC4)cc3)nc12`?
tim23-1 inh: 20; PfHsp90 yeast 2: -2; tim10-1 inh: 34; SKKanGAS inh: -2; TIM10 inh: 37

How did O=C1c2ccccc2S(=O)(=O)c2cc(C(=O)N3CCC(N4CCCC4)CC3)ccc21 do in these assays?
tim23-1 inh: 5; PfHsp90 yeast 2: 7; tim10-1 inh: 0; SKKanGAS inh: 1; TIM10 inh: -11

How did COc1ccc(CC(=O)O/N=C(\N)Cc2ccc(OC)c(OC)c2)cc1 do in these assays?
tim23-1 inh: 7; PfHsp90 yeast 2: 23; tim10-1 inh: 11; SKKanGAS inh: 14; TIM10 inh: 6

How did CCOc1ccc(C(=O)NCC2CCCN2S(=O)(=O)c2cccs2)cc1 (centres undefined) do in these assays?
tim23-1 inh: 27; PfHsp90 yeast 2: 13; tim10-1 inh: 12; SKKanGAS inh: 53*; TIM10 inh: 10

Results for CCOC(=O)/C(=N\Nc1ccc(OC)cc1)c1csc(Nc2ccccc2)n1 ?
tim23-1 inh: 37; PfHsp90 yeast 2: -54; tim10-1 inh: 23; SKKanGAS inh: 60*; TIM10 inh: 34

Results for Cc1cc(C)cc(NC(=S)N2CC(C)OC(C)C2)c1 (centres undefined) ?
tim23-1 inh: 2; PfHsp90 yeast 2: 2; tim10-1 inh: 30; TIM10 inh: 9

Results for CCc1cccc2c(C(=O)COC(=O)/C=C/c3ccc(O)c(OC)c3)c[nH]c12 ?
tim23-1 inh: 13; PfHsp90 yeast 2: -9; tim10-1 inh: -11; SKKanGAS inh: 51*; TIM10 inh: 10

What do the screens show for `CCOC(=O)CNC(=O)CSc1nc2sc(C)c(C)c2c(=O)n1C`?
tim23-1 inh: 11; PfHsp90 yeast 2: 0; tim10-1 inh: 12; SKKanGAS inh: 6; TIM10 inh: 11

What do the screens show for `OC(c1ccccc1)(c1ccccc1)c1nccc2ccccc12`?
PfHsp90 yeast 2: -39

How did CCCN1CCc2c(sc(NC(=O)c3ccc(S(=O)(=O)N4CCN(C(=O)OCC)CC4)cc3)c2C(N)=O)C1 do in these assays?
tim23-1 inh: 6; PfHsp90 yeast 2: -4; tim10-1 inh: 3; SKKanGAS inh: 57*; TIM10 inh: 2

How did Nc1n[nH]c(N)c1N=Nc1ccc(F)cc1 do in these assays?
tim23-1 inh: 9; PfHsp90 yeast 2: -8; tim10-1 inh: -19; SKKanGAS inh: 2; TIM10 inh: -1

What do the screens show for `CCOC(=O)C1=NN(C(=O)c2cccc(Br)c2)C(O)(C(C)(C)C)C1` (centres undefined)?
tim23-1 inh: 36; tim10-1 inh: 24; SKKanGAS inh: 90*; TIM10 inh: 20

What do the screens show for `c1ccc2c(Nc3nc4c(s3)CCCC4)cccc2c1`?
tim23-1 inh: 28; tim10-1 inh: 36; SKKanGAS inh: 57*; TIM10 inh: 16

How did Cc1ccc(OCCNC(=O)C(C)SCC(=O)Nc2ccc(F)cc2)cc1 (centres undefined) do in these assays?
tim23-1 inh: 2; PfHsp90 yeast 2: -2; tim10-1 inh: -2; TIM10 inh: -3

How did CC(C)C[C@H](NC(=O)c1[nH]cnc1C(=O)N[C@H](C)c1ccccc1)C(=O)OC(C)(C)C do in these assays?
tim23-1 inh: 28; tim10-1 inh: 26; SKKanGAS inh: 57*; TIM10 inh: 27

How did O=C(Nc1nc2c(F)cc(F)cc2s1)c1ccccn1 do in these assays?
tim23-1 inh: -26; PfHsp90 yeast 2: -25; tim10-1 inh: 25; SKKanGAS inh: 72*; TIM10 inh: 21

Results for Cc1ccsc1/C=N/NC(=O)c1ccc(Cn2cc(Br)cn2)o1 ?
tim23-1 inh: -9; PfHsp90 yeast 2: -13; tim10-1 inh: -12; SKKanGAS inh: -9; TIM10 inh: -11

How did O=C(c1cc(-c2ccccc2)n[nH]1)N1CCc2c([nH]c3ccccc23)C1c1ccccn1 (centres undefined) do in these assays?
tim23-1 inh: 27; PfHsp90 yeast 2: 13; tim10-1 inh: 37; SKKanGAS inh: 75*; TIM10 inh: 22

What do the screens show for `COc1cc(C(=O)Nc2ccncc2)cc(OC)c1OC`?
tim23-1 inh: -1; PfHsp90 yeast 2: -1; tim10-1 inh: 2; SKKanGAS inh: -4; TIM10 inh: -1

How did CC(C)C(=O)NC(c1cccs1)c1cc([N+](=O)[O-])c2cccnc2c1O (centres undefined) do in these assays?
tim23-1 inh: 25; PfHsp90 yeast 2: -90; tim10-1 inh: 13; SKKanGAS inh: 77*; TIM10 inh: 18

How did CCOC(=O)C1(Cc2cccc(F)c2)CCN(Cc2ccc(COC)o2)CC1 do in these assays?
tim23-1 inh: 4; PfHsp90 yeast 2: 13; tim10-1 inh: 15; TIM10 inh: -1

How did Cc1ccc(C(=O)OCc2nnc(-c3ccccc3)o2)s1 do in these assays?
tim23-1 inh: 32; tim10-1 inh: 29; SKKanGAS inh: 16; TIM10 inh: 15

What do the screens show for `Cc1onc(-c2c(F)cccc2Cl)c1C(=O)Nc1nnc(C(F)(F)F)s1`?
tim23-1 inh: 12; PfHsp90 yeast 2: 10; tim10-1 inh: 11; SKKanGAS inh: 4; TIM10 inh: 10

Compound activity as filed in PubChem.
